High-throughput results: PubChem, National Center for Advancing Translational Sciences (NCATS)
FEN1 inhibitor: blocks human flap endonuclease 1; Recombinant FEN1 flap cleavage, fluorescence, 15 min; Potency, µM (titrated, usually from 114 µM), hits mostly inhibitors; 0.35% of 390,000 active; AID 588795; further: nearly all actives have a fitted effect of over 65% in size
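FEN1 at 10 nM, compound pretreatment for 15 min (room temperature), 50 nM final substrate to initiate; endpoint reads at 0 and 15 min; DMSO-only plates used as vehicle background.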
TDP1 inh: inhibitors of human tyrosyl-DNA phosphodiesterase TDP1. 0.28% of 350,000 active. recombinant TDP1, AlphaScreen DNA substrate cleavage. Q9NUW8. Potency, µM (series often up to 130 µM), actives largely listed as inhibitors; further: nearly all actives have a fitted effect of over 40% in size
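Recombinant human Tdp1 (E. coli-expressed, 1 nM final) preincubated with compounds 15 min at room temperature, then 5'-biotin/3'-phosphotyrosine-FITC DNA substrate (15 nM final) added for 5 min. AlphaScreen beads (10 ug/ml final) added 10 min; cleavage lowers signal.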
POLI inh: DNA polymerase iota (human) inhibition; Q9UNA4; Pol iota fluorescent replication assay, 10 min; Potency, µM (titrated, usually from 115 µM), usual class: inhibitors; 1% of 390,000 active
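Pol iota at 10 nM preincubated 15 min with compounds at room temperature; reaction started with fluorescent substrate, 50 nM final. Fluorescence read kinetically at 0 and 10 min; buffer-only wells as negative control.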
POLB inh: inhibitors of human DNA polymerase beta. AID 485314. Potency, µM (titrated, usually from 114 µM), actives largely listed as inhibitors. Pol beta primer extension/strand displacement, fluorescence kinetic. 1.3% of 340,000 active
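Pol beta (10 nM) was preincubated with compound for 15 min at room temperature. The reaction was then started with 50 nM substrate and read immediately and after a further 10 min at room temperature.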
Pol kappa inh: DNA polymerase kappa (human) inhibition. 0.53% of 400,000 active. Q9UBT6. AID 588579. purified Pol kappa, fluorescent DNA synthesis assay, 10 min. Potency, µM (top dose mostly 107 µM), usual class: inhibitors
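10 nM Pol kappa was preincubated with compounds for 15 min at room temperature. Reaction started with 50 nM (final) substrate. Fluorescence read kinetically at 0 and 10 min.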
Pol eta inh: DNA polymerase eta (human) inhibition | recombinant Pol eta, fluorescent DNA replication assay | AID 588591 | 1.2% of 390,000 active | Potency, µM (highest dose often 114 µM), usual class: inhibitors
Target sequence (Q9Y253 whole entry, looked up): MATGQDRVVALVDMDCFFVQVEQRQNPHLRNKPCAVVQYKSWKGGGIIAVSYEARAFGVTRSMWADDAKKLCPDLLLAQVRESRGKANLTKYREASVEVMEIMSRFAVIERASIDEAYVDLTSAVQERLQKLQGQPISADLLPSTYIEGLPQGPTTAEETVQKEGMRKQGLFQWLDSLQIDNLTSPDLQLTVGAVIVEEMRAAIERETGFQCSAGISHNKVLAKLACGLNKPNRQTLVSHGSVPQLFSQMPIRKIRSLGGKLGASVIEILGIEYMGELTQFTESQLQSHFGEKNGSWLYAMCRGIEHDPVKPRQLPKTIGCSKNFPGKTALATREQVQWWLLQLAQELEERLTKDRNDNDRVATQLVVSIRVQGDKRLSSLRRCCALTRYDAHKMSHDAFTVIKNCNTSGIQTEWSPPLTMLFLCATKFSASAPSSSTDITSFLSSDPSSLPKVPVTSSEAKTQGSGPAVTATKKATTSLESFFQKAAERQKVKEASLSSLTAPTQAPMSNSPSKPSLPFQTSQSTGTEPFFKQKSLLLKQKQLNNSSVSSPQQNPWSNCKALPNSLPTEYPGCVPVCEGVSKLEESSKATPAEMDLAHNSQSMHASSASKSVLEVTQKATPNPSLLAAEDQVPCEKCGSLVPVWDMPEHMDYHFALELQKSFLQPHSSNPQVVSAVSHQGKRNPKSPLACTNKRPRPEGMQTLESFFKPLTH
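Fluorescent replication assay: 50 nM final substrate added after a 15 min room-temperature compound preincubation with 10 nM enzyme. Signal taken at 0 min and again at 10 min.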
Numbers stand for hits; 0 = inactive; ? = inconclusive; - = no result given; ! = a repeat was not active; [ ] = remark or other dose. Rows were chosen to be rich in hits. Some 2.4% of all compounds tested hit in one or more screens of this group. The call rests on the fitted dose curve; in most records, active means well fitted curve in the direction sought with a large enough effect; inconclusive means small, poorly fitted or top-dose-only effect, or another doubt; inactive means no such curve, though single readings can be large; an effect the other way counts as inactive or inconclusive.

SMILES	FEN1 inhibitor	TDP1 inh	POLI inh	POLB inh	Pol kappa inh	Pol eta inh
CC[n+]1c(/C=C/c2ccc(N(C)C)cc2)ccc2ccccc21	50µM	0	0	28µM	0	?
O=C(O)c1cc(N=Nc2c(O)ccc3ccccc23)cc(C(=O)O)c1	?	0	0	0	20µM	17.8µM
O=c1cc2nc(-c3ccccc3)nc(SCc3cccc(Br)c3)n2[nH]1	0	0	0	?	0	?
NC(=O)OC[C@H](O)COc1ccc(Cl)cc1	-	0	-	-	0[19.4 µM]	-
COc1ccccc1CNc1ccnc(-c2ccccc2C(F)(F)F)n1	-	0	-	-	0	-
Cc1ccc(NC(=O)CSc2nc(-c3ccc(C(C)(C)C)cc3)nc3cc(=O)[nH]n23)cc1C	0	0	0	?	0	0
COC(=O)[C@]1(C)CCC[C@]2(C)c3ccc(C(C)C)cc3C(=O)CC12 (some centres not stated)	-	0	-	-	0	-
COC(=O)CSc1nc2nc(-c3cccs3)cc(C(F)(F)F)c2c(=O)[nH]1	0	-	0	0	0	0
Cc1ccc2occ(C3N[C@H](C(=O)O)CS3)c(=O)c2c1 (some centres not stated)	0	0	10µM	0	0	?
COc1ccc(N2CCN(C(=O)COc3ccc4ccccc4c3)CC2)cc1	0	0	0	0	0	0
CC(C)(C)OC(=O)NCC(=O)NNC(=O)c1nc2ccccc2[nH]1	-	0	-	-	-	-
CC(C)COC(=O)COc1cc(Cl)c(Cl)cc1Cl	-	50.1µM	-	-	-	-
CC(=O)NCCNc1ncnc2ccc(-c3ccc4c(c3)OCO4)cc12	-	-	-	-	0	-
c1ccn(-c2ccc(-c3ccn[nH]3)cc2)c1	0	0	0	0	0	0
CO[C@H]1COC(=O)[C@@H](C)COC(=O)[C@@H](OCc2ccccc2)/C=C\[C@@H]1C	-	0[21 µM]	-	-	-	-
O=S(=O)(Cc1ccccc1)c1nnnn1C1CCCCC1	-	0	-	-	-	-
CC/C=C\[C@H](O)[C@H](O)C1=C(C)C(=O)[C@]2(O1)C(=O)N[C@@](OC)(C(=O)c1ccccc1)C2O (some centres not stated)	0	0	?	35µM	?	0
Cc1c(CC(=O)O)c(=O)oc2c(C)c3occ(-c4ccc(F)cc4)c3cc12	?	-	0	50.1µM	0	0
CC(C)N(Cc1ccccc1)S(=O)(=O)c1ccc(-c2cc(C(F)(F)F)on2)s1	0	0	0	0	0	0
CC(=O)Nc1ccc(S(=O)(=O)/N=C2/NC(=O)/C(=C\c3ccco3)S2)cc1	0	?	?	10µM	?	20µM
Cc1ccc2c(c1)Oc1ccc([N+](=O)[O-])cc1C(=O)N2	0	0	0	0	0	0
CCOC(=O)c1c(C)nc(C)c(C(=O)OCC)c1-c1ccc(OC)cc1	0	0	0	0.16µM!	0	0
CO[C@H]1COC(=O)C/C=C\[C@@H](C)COC(=O)[C@@H](C)NC(=O)C/C=C\[C@@H]1C	-	0[21 µM]	-	-	-	-
O=C(O)CP(=O)(O)O	0	0	12.6µM!	0	0	0
Cc1cc(C)c2cccnc2c1O	0	-	0	-	0	-
SMILES	FEN1 inhibitor	TDP1 inh	POLI inh	POLB inh	Pol kappa inh	Pol eta inh
O=C(c1ccccc1)N1CCCc2ccccc21	0	0	0	0	0	0
CCOc1ccc(OCC)c(Nc2nc3ccccc3c3nnc(C)n23)c1	0	0	0	0	0	0
C=C1C=C(C)n2ncc(C(=O)Nc3cccc4cnccc34)c2N1	?	-	79µM	-	?	-
CCOC(=O)C1=C(O)c2ccccc2C(=O)/C1=C\c1ccc(C)cc1	50.1µM	0	?	0	0	?
COc1cc(Cl)c(C)cc1NC(=O)c1ccccc1NC(=O)CN1CCOCC1	0	-	?	?	?	79µM
C=C/C(C)=C/CC1C(=C)CCC2C(C)(C(=O)O)CCCC12C (configuration not stated)	?	-	?	?	15.8µM	7.08µM
O=C(C[N+]12CCCc3cccc(c31)CCC2)c1ccc2ccc3cccc4ccc1c2c34	45µM	-	0	-	0	-
Cc1ccc(C)n1-c1ccc(-c2ccn[nH]2)cc1	0	0	0	22µM	0	0
COc1ccc(C2c3c(n(CCc4ccccc4)cnc3=N)Oc3ccc4ccccc4c32)cc1OC (configuration not stated)	-	0	-	-	-	-
Cc1ccc(-c2nnn3c2nc(NCCc2ccc(S(N)(=O)=O)cc2)c2ccccc23)cc1	0	0	0	5.01µM	0	0
COc1ccc(C(=O)Nc2ccc(S(=O)(=O)Nc3nccc(C)n3)cc2)cc1	0	-	0	0	0	0
C#CCCc1cocc1/C=[N+](\[O-])c1ccc(C(=O)OCC)cc1	0	0	35.5µM	-	?	0
C[n+]1ccc(/C=C/c2ccc([N+](C)(C)C)cc2)c2ccccc21	22.4µM	-	?	-	?	-
Cc1ccc(Cn2c3ccccc3c3cnn(CC(=O)N4CCCCCC4)c(=O)c32)cc1	0	0	0	0	0	-
CCCCOC(=O)C1=C(C)NC(=O)NC1c1ccc([N+](=O)[O-])s1 (configuration not stated)	0	0	89µM	0	?	0
CCNc1cccc(S(=O)(=O)N2CCN(S(=O)(=O)c3ccc4c(c3)OCCO4)CC2)c1	-	0	-	-	-	-
COC(=O)CCNC(=O)Cc1ccc(S(=O)(=O)N2CCCCC2)s1	0	0	?	-	0	79.4µM
COc1ccc(C(=O)COC(=O)CNC(=O)C2CCCCC2)c(OC)c1	0	0	?	22µM	0	?
COc1cc2ccc(=O)oc2c(O)c1O	8.91µM	0	?	-	50.1µM	0
O=C1CCCc2oc3ccc(NS(=O)(=O)c4cccc5cccnc45)cc3c21	0	50.1µM	?	0	0	89.1µM
OC1(c2ccc(Cl)c(C(F)(F)F)c2)CCN(CCCC(c2ccc(F)cc2)c2ccc(F)cc2)CC1	-	0	-	-	?	-
CCOC(=O)CNS(=O)(=O)c1cc(-c2nn(C)c(=O)c3ccccc23)ccc1C	0	50.1µM	25.1µM	35.5µM	?	?
CCOC(=O)C1=C(C)N(C[C@@H]2CC[C@@H](Cc3ccc(-c4ccccc4)cc3)O2)C(=O)NC1c1ccc(C(F)(F)F)cc1 (some centres not stated)	0	0	0	-	0	0
O=C(O)c1ccc(/C=N/NC(=O)c2cc3c(ccc4ccccc43)o2)cc1	?	39.8µM	?	39.8µM	0	?
CC(=O)N=c1sc2nc3ccccc3nc2n1N(C(C)=O)C(C)=O	79µM	0	?	0	0	0
SMILES	FEN1 inhibitor	TDP1 inh	POLI inh	POLB inh	Pol kappa inh	Pol eta inh
CCCn1c(-c2ccc(F)cc2)nc2c(NCCN3CCSCC3)nc(C)nc21	-	0	-	-	-	-
CN(C)C(=O)c1ccc(-c2cncnc2NCc2ccccc2)cc1	-	-	-	-	0	-
COc1ccc(OC)c(-c2noc(N3CCN(c4cccc(C(F)(F)F)c4)CC3)n2)c1	0	0	0	0	0	0
Cc1nc2cc(N3CCOCC3)c(NC(=O)C3CC3)cc2c(=O)n1Cc1ccccc1	0	0	?	0	?	20µM
CC(=O)N1c2c(cc(Br)cc2S(=O)(=O)NCc2ccccc2Cl)CC1C (configuration not stated)	0	0	0	0	0	0
COc1cc(/C=C2/SC(=S)N(CC(=O)O)C2=O)ccc1OCC(=O)Nc1ccc(C)c(C)c1	-	13µM	-	?	-	-
